# Measurements taken from the supplement of paper PMC3656093.
# ± gives the standard deviation of the averaged measurements. Whole data set: some 1,900 compounds, median “CD40L-induced NF-kB luciferase activity, plate-corrected, relative to DMSO (0) and IKK inhibitor VII (-100) controls” near 0.032, cut for the lowest 2% near -26. What follows is part of a selection rich in the lowest values, with near analogues and random picks from the rest.
# Tested on: BL2-NFkB-Luc
# Test: CD40L-induced NF-kB luciferase activity, plate-corrected, relative to DMSO (0) and IKK inhibitor VII (-100) controls (% normalized activity); higher = more NF-kB reporter activity (less inhibition)
# Conditions: 9.4 µM; stimulus: tCD40L 64 ng/ml; 4.5 h
# Method: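 BL2 B cells with a stable NF-kB response-element luciferase reporter (BL2-NFkB-Luc), 384-well. Cells were pre-incubated with compound at 9.4 uM for 1 h at 37 C, then stimulated with 64 ng/ml trimerized CD40L for 4.5 h; luciferase was read with Steady-Glo. Signal was normalised per plate in Genedata (median DMSO neutral control = 0, median IKK inhibitor VII at 50 uM = -100) with Assay Median plate-pattern correction; duplicate plates.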
row,Compound,CD40L-induced NF-kB luciferase activity
1,COC(=O)C1=C(C)N(C)C(=S)NC1c1ccc(Cl)cc1 (stereo not given),-1.51 ± 7.8
2,C(=C\c1ccc2ccccc2n1)/c1ccccc1,-56 ± 3.4
3,Cc1ccc(C(CC(=O)NCc2ccco2)c2ccc(OC(C)C)cc2)cc1 (stereo not given),-5.4 ± 2.5
4,COc1cc(CNCCc2c[nH]c3ccccc23)cc(Cl)c1OCC(N)=O,-2.87 ± 1.6
5,CC1(C)c2ccccc2N2CC(=O)N(CC(N)=O)C21C (stereo not given),1.75 ± 1.9
6,CCCC(=O)O[C@]1(C(=O)CO)CC[C@H]2[C@@H]3CCC4=CC(=O)CC[C@]4(C)[C@H]3[C@@H](O)C[C@@]21C,-31.6 ± 7.7
7,O=C(NCCC(c1ccccc1)c1ccco1)c1cccs1 (stereo not given),24.9 ± 2.2
8,COc1ccc(/C=C\C(=O)c2c(O)ccc3c(C)cc(=O)oc23)cc1OC,-14 ± 3.3
9,O=C1CCCCCN1Cc1ccccc1,3.92 ± 5.3
10,C/C=C/c1ccc(OCCCCN2CC(C)CC(C)C2)c(OC)c1 (stereo not given),1.73 ± 0.88
11,COc1ccccc1C1C(C#N)=C(N)Oc2c1oc(CO)cc2=O (stereo not given),-1.31 ± 0.27
12,CC(=O)OCC(=O)[C@@]1(OC(C)=O)[C@@H](C)C[C@H]2[C@@H]3C[C@H](F)C4=CC(=O)C=C[C@]4(C)[C@@]3(F)[C@@H](O)C[C@@]21C,-17.3 ± 0.28
13,Cc1c(OC(=O)CNC(=O)OC(C)(C)C)ccc2c3c(c(=O)oc12)CCC3,3.02 ± 3.5
14,CC(C)Cc1ccc(C(C)C(=O)O)cc1 (stereo not given),2.3 ± 5
15,O=C(NCc1ccc(N2CCCC2=O)cc1)c1cccc(Cl)c1,0.303 ± 1.9
16,COc1cc(OC)cc(C(C)=O)c1,-2.98 ± 1.2
17,COc1ccc(C2C3=C(OC(C)=O)c4ccccc4C3=Nc3c2c(=O)n(C)c(=O)n3C)cc1 (stereo not given),6.21 ± 0.2
18,COc1ccc(CN2CCC(=O)NC2=O)cc1,4.64 ± 6
19,O=C(c1ccc([N+](=O)[O-])cc1)N1CCSC1c1ccccc1Cl (stereo not given),4.04 ± 5
20,CC[C@]1(O)C[C@@H]2CN(CCc3c([nH]c4ccccc34)[C@@](C(=O)OC)(c3cc4c(cc3OC)N(C)[C@H]3[C@@](O)(C(=O)OC)[C@H](OC(C)=O)[C@]5(CC)C=CCN6CC[C@]43[C@@H]65)C2)C1,-54.7 ± 1.7
21,CCN(CC)CCCNC(=O)C1c2ccccc2Oc2ccccc21,-3.46 ± 0.27
22,COc1ccc(-c2coc3cc(OC(=O)N4CCOCC4)ccc3c2=O)cc1,5.32 ± 1.2
23,CC1CNCCN1S(=O)(=O)c1cccc2cnccc12 (stereo not given),-26.1 ± 6.3
24,C[C@]12C=CC(=O)C=C1CCC1C3CC[C@](O)(C(=O)CO)[C@@]3(C)CC3OC312 (stereo not given in full),-7.42 ± 5.5

row,Compound,CD40L-induced NF-kB luciferase activity
1,N#C/C(=C/c1ccccc1)C(=O)NCc1ccccc1,-1.8 ± 1.4
2,Cc1cc(C=NO)c(C)n1-c1ccc(Br)cc1,-0.84 ± 0.39
3,CCn1c(/C=C/c2ccccc2)nc2ccccc2c1=O,4.25 ± 3.8
4,CCNC(=O)c1c(N)sc2c1CCCCC2,2.16 ± 2.4
5,COc1ccc(OCc2cccc(C(=O)NN)c2)cc1,-59.1 ± 2.2
6,CCOCC(=O)Nc1ccccc1C(=O)N1CCOCC1,-5 ± 1
7,CC(=O)O[C@H]1CC[C@H]2[C@@H]3CCc4cc(O)ccc4[C@H]3CC[C@]12C,-3.39 ± 3.8
8,COc1cc2c(cc1OC)C(c1cc3ccccc3oc1=O)=NC(C)(C)C2,-0.782 ± 0.12
9,Cc1oc(C=NNC(=O)CC2(C)OCCO2)cc1Br,-0.742 ± 2.4
10,CC(=O)[C@@]1(O)CC[C@H]2[C@@H]3CCC4=CC(=O)CC[C@]4(C)[C@H]3[C@@H](O)C[C@@]21C,-12.9 ± 3.2
11,C[C@H]1C[C@H]2[C@@H]3CCC4=CC(=O)C=C[C@]4(C)[C@@]3(Cl)[C@@H](O)C[C@]2(C)[C@@]1(O)C(=O)CO,-25.6 ± 2.2
12,COc1cc(C(=O)NCCc2c[nH]c3ccccc23)ccc1OCc1c(C)noc1C,2.18 ± 3.7
13,COc1ccc(C2N3CC4(C)CN2CC(C)(C3)C4)cc1OC (stereo not given),-1.8 ± 1.9
14,Cc1oc2ccc(OC(=O)c3cccs3)cc2c1C(=O)OC(C)C,6.48 ± 1
15,C[C@H]1C[C@@H]2[C@H]([C@@H](O)C[C@@]3(C)[C@H]2CC[C@]3(O)C(=O)CO)[C@@]2(C)C=CC(=O)C=C12,-35.94 ± 0.26
16,Cc1cccc(N2CCN(C(=S)c3ccccc3)CC2)c1,6.51 ± 2.4
17,CC(C)c1ccc(OCc2ccc(C(=O)O)o2)cc1,-32.6 ± 4.2
18,Fc1ccc(-c2cc(-c3ccccc3)nc(-n3cccn3)n2)cc1,-4.51 ± 1.4
19,Cc1cccc(N2C(=O)C3C(c4ccccc4)OC4(C(=O)c5ccccc5C4=O)C3C2=O)c1 (stereo not given),-0.286 ± 0.72
20,O=C(Nc1c(C(=O)O)[nH]c2ccccc12)NC1CCCCC1,-0.728 ± 0.3
21,CCCCC[C@H](O)/C=C/[C@@H]1[C@@H](C/C=C\CCCC(=O)OC)[C@@H](O)C[C@H]1O,-2.47 ± 3.2
22,Nc1cnn(C2OC(CO)C(O)C2O)c(=O)n1 (stereo not given),6.46 ± 4.2
23,Cc1ccc(C(=O)NCCNC(=O)c2ccccc2)cc1,-2.5 ± 3.9
24,COc1cccc(CN2CCN(C(=O)c3ccc(-c4ccccc4)cc3)CC2)c1,-7.33 ± 1.1

row,Compound,CD40L-induced NF-kB luciferase activity
1,O=C(O)c1cc(-c2ccc3c(c2)OCO3)nc2ccc(Br)cc12,9.08 ± 4
2,CCCCCC(=O)O[C@]1(C(C)=O)CC[C@H]2[C@@H]3CCC4=CC(=O)CC[C@]4(C)[C@H]3CC[C@@]21C,-8.91 ± 0.8
3,COc1ccc(C(=O)Nc2cccc3cccnc23)cc1OC,19.3 ± 10
4,Cc1ccc(C(=O)COC(=O)c2cnccn2)cc1[N+](=O)[O-],0.896 ± 2.4
5,COc1cc(C=NCC2OCCc3ccccc32)cc(OC)c1 (stereo not given),-1.7 ± 1.9
6,CC(=O)O[C@H]1CSC[C@H]1NC(=O)c1ccccc1,2.65 ± 7.7
7,O=C1[C@@H]2[C@H](Cc3ccc(O)cc3)N[C@]3(C(=O)Nc4ccccc43)[C@@H]2C(=O)N1c1ccc(F)cc1,-2.13 ± 3.5
8,COc1cc2cc(C(=O)O)[nH]c2c(OC)c1OC,1.43 ± 0.11
9,Cn1nc(-c2ccccn2)nc2c(=O)n(C)c(=O)nc1-2,-19.1 ± 0.82
10,Cn1c(=O)[nH]c2nnc(-c3ccc(Cl)c(Cl)c3)nc2c1=O,25.5 ± 4.7
11,O=c1cnn([C@@H]2O[C@H](CO)[C@@H](O)[C@H]2O)c(=O)[nH]1,10.5 ± 4.8
12,Cc1ccc2c(c1)C(CCN)C(=O)N2Cc1ccccc1 (stereo not given),1.33 ± 2
13,O=c1c2ccccc2nc2n1-c1ccccc1CCC2,-5.01 ± 3.7
14,OC(COCc1ccccc1)CN1CCN(Cc2ccc3c(c2)OCO3)CC1 (stereo not given),-0.97 ± 0.41
15,O=C(c1cccc2ccccc12)C1CCCN(C(=O)CCN2CCCO2)C1 (stereo not given),2.54 ± 2
16,CCc1cc2c(=O)c(-c3ccc(F)cc3)c(C)oc2cc1OCC(=O)O,1.94 ± 0.96
17,O=C(Cc1ccc(Br)cc1)c1ccc(O)cc1O,32.9 ± 18
18,O=C(O)CCSc1nc2ccccc2s1,-42.3 ± 0.52
19,COc1ccc(NC(=S)N2CCN(CCN3C(=O)c4cccc5cccc(c45)C3=O)CC2)cc1,1.19 ± 0.65
20,COc1ccc(/C=C/C(=O)NC(=S)NN2CCCCC2c2cccnc2)cc1 (stereo not given),1.59 ± 3.4
21,CC[C@]1(O)C[C@@H]2CN(CCc3c([nH]c4ccccc34)[C@@](C(=O)OC)(c3cc4c(cc3OC)N(C=O)[C@H]3[C@@](O)(C(=O)OC)[C@H](OC(C)=O)[C@]5(CC)C=CCN6CC[C@]43[C@@H]65)C2)C1,-50.4 ± 4.8
22,C=CCN1C(=O)c2oc3ccccc3c(=O)c2C1c1ccc(O)c(OC)c1 (stereo not given),-0.791 ± 0.32
